This passage reports binding signal results from publication PMC7819943, “Rice protein-binding microarrays: a tool to detect cis-acting elements near promoter regions in rice”.

Over roughly 39,000 sequences, “fluorescence intensity (a.u.)” has its median near 4,300; the highest 2% begin near 39,000. For the sample, the highest values were picked, then their nearest neighbours and some sequences at random.

The target in this assay is T1, OsSMF1 (Oryza sativa, UniProt Q6ZLB0 1-436).
T1 sequence: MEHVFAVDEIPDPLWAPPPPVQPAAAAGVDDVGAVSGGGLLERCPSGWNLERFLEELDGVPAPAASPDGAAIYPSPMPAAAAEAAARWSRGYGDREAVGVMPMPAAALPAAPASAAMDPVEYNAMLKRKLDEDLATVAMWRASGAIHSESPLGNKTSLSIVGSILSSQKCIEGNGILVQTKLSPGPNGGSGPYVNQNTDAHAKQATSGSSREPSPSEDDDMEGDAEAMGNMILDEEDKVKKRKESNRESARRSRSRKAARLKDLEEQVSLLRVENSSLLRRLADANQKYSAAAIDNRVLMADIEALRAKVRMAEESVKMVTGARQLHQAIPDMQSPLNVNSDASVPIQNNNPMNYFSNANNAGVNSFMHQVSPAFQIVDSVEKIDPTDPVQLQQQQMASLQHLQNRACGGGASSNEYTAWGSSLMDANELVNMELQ
Put plainly: protein-binding microarray (RPBM); PBS, 2% BSA, 51.3 ng/ul salmon testes DNA, 50 uM zinc acetate, 200 nM TF, 25 C, 1 h; high values mean tight binding. Particulars: protein: recombinant; tags: N-terminal polyhistidine and DsRed monomer fusion (pET32a); chain copies: 2; label: CyDye5-dUTP incorporated in the synthesized complementary strand; 3' TTTTT single-stranded linker to array surface; dsDNA, one strand shown. In short, it runs like this: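 The binding signal for each feature is its fluorescence intensity in arbitrary units. An Axon 4000B scanner was used to read a custom Agilent array that had been made double-stranded with Cy5-dUTP primer extension, blocked with 2% BSA, incubated at 25 °C for 1 h with 200 nM protein in PBS, 2% BSA, salmon testes DNA and 50 µM zinc acetate, and washed. The protein was an N-terminal polyhistidine–DsRed transcription factor fusion from E. coli BL21-CodonPlus, purified on Ni–NTA.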
In the case of “CGCGATCCTGACAGTATATTCTATCTTTGACACAGTCTGACGGAGTCACCTAGTGCAG”, the binding signal is 3320 fluorescence intensity (a.u.).

As for “TTGAACCCCGTGTACATCAACAAACCACGTGTCCATCAAGCGGAGTCACCTAGTGCAG”, the binding signal is 6220 fluorescence intensity (a.u.).

On to “TCTTTCGTCGCAATGCCACGCCATCATCGATCCCTTTCCTCGGAGTCACCTAGTGCAG”, for which the binding signal is 14800 fluorescence intensity (a.u.).

With “AAAATTATTAACTTCTTGTTTCGATCACCCTAATAAATAGCGGAGTCACCTAGTGCAG”, the binding signal was 41000 fluorescence intensity (a.u.).

In the case of “AGTAGTGAGGTTGAGGCATAAGTACATTGAATTGAATTGACGGAGTCACCTAGTGCAG”, the binding signal is 44100 fluorescence intensity (a.u.).

As for “TGCAGGGGCGCAGCACGGGAGGGTGCTTGACGCATACAAGCGGAGTCACCTAGTGCAG”, the binding signal is 4030 fluorescence intensity (a.u.).

Regarding “AGGTGCAGATGCTACTACTGATCTGGAACAGTGATCTCCACGGAGTCACCTAGTGCAG”, the binding signal is 3180 fluorescence intensity (a.u.).

In the case of “ATAAAGTCCTTATCGGACACTAAACGCACTTTCCTAAAGACGGAGTCACCTAGTGCAG”, the binding signal is 39200 fluorescence intensity (a.u.).

With “ACACCCGTCCGTCCCGTCTCGTTCTGCGCCGTCTCGCCGGCGGAGTCACCTAGTGCAG”, the binding signal was 18700 fluorescence intensity (a.u.).

Regarding “GTCCAGCCTCCTCCTCCGCTGACCTCCTCGCGGTCTTCTCCGGAGTCACCTAGTGCAG”, the binding signal is 4520 fluorescence intensity (a.u.).

On to “TTTTCGATATATAATTGCCACGTAAGCGTCACGTCAATGCCGGAGTCACCTAGTGCAG”, for which the binding signal is 34300 fluorescence intensity (a.u.).

For the sequence “TTTGAAACCCCTCCTCCTCCTCCTTCCCCAACACACAATCCGGAGTCACCTAGTGCAG”, the binding signal was 3250 fluorescence intensity (a.u.).

With “AGGTTCGCAGTTCCACGCATCCCACCATCACCACACCACGCGGAGTCACCTAGTGCAG”, the binding signal is 5160 fluorescence intensity (a.u.).

Take “GGGCCCCACAACCACCCCATAAATAAAGCAACACAACAACCGGAGTCACCTAGTGCAG”: the binding signal was 53000 fluorescence intensity (a.u.).

On to “AGGGCGAGGAGGCGCTTGAGGGCGTCGAGCTTGTCGGCATCGGAGTCACCTAGTGCAG”, for which the binding signal is 28400 fluorescence intensity (a.u.).

Regarding “TTTGTGCGTGTTACGAGTGACTTGCGTTTATATCCTGCTTCGGAGTCACCTAGTGCAG”, the binding signal is 6490 fluorescence intensity (a.u.).

Consider “ACAGATACAATGAGCGAGCGTTTGGTGTAATATGTGACAGCGGAGTCACCTAGTGCAG”, for which the binding signal is 43600 fluorescence intensity (a.u.).

With “GAAGAATCGGCCCAACGACCAAGAGGGAGTCAAAATAGACCGGAGTCACCTAGTGCAG”, the binding signal was 22600 fluorescence intensity (a.u.).

In the case of “TAACCATGGTCTTGCCTACGTGGCGTGCCACGTAGACGATCGGAGTCACCTAGTGCAG”, the binding signal was 34300 fluorescence intensity (a.u.).

“CCACGCTATCCCATGCGATTCGAGAAGGTTCCACACACACCGGAGTCACCTAGTGCAG”: the binding signal was 41300 fluorescence intensity (a.u.).

With “GCGAGCGGCCAACTGGGAAGGCGGTGGTGAGGACATCGTGCGGAGTCACCTAGTGCAG”, the binding signal is 5400 fluorescence intensity (a.u.).

With “GCAACGGAAGAGATGAGGAGATGACTCGGATGAGCGGAAGCGGAGTCACCTAGTGCAG”, the binding signal was 3180 fluorescence intensity (a.u.).

For “GCCGTGAACCAAAGCTCTTGCCGTGCTGTGCCGTGCCGGTCGGAGTCACCTAGTGCAG”, the binding signal was 3220 fluorescence intensity (a.u.).

“AATTGATTTCTCTATAGACAAATAGGGAATGCCAGATTGACGGAGTCACCTAGTGCAG”: the binding signal was 20100 fluorescence intensity (a.u.).

As to “CCAAATAGACTCTTACTTATAAGGGTTGAGTCTAGAGTGACGGAGTCACCTAGTGCAG”, the binding signal is 6050 fluorescence intensity (a.u.).

With “ATATATACTCCAAGCTCGGTGAGCCAGCATCACCACCAACCGGAGTCACCTAGTGCAG”, the binding signal was 3220 fluorescence intensity (a.u.).

For the sequence “CCATGGCGGGGTGTATTGTTGTTGTATTTGGGGTTCTGGTCGGAGTCACCTAGTGCAG”, the binding signal was 3630 fluorescence intensity (a.u.).

Take “GTTGTTGATGTGATTGTGTGTATTCAAGTAGAGATTGGGTCGGAGTCACCTAGTGCAG”: the binding signal was 3240 fluorescence intensity (a.u.).

“AAACCATTCGCCCGATTTGATCCACATCACCACTTTGGTTCGGAGTCACCTAGTGCAG”: the binding signal is 10400 fluorescence intensity (a.u.).

Consider “TTATGTTTGAATTTAAGTTTTGAGTTTTGTTGCGTGCGCACGGAGTCACCTAGTGCAG”, for which the binding signal was 28800 fluorescence intensity (a.u.).

With “ACGCATGGATCCACGTGACGTCACGCCACGTCATCCACCACGGAGTCACCTAGTGCAG”, the binding signal is 60800 fluorescence intensity (a.u.).

In the case of “ACCTACTAATAACTAGTTAATTGTCTATTGTGCCCCTAGTCGGAGTCACCTAGTGCAG”, the binding signal is 13700 fluorescence intensity (a.u.).

Consider “AAGCTAACTTGTGTTGCCTACACAAGTACTAAAATGGCATCGGAGTCACCTAGTGCAG”, for which the binding signal was 63600 fluorescence intensity (a.u.).

With “TCTGGACCACATAAACGAGAGAGAGAGAGAAGTCCAAGCCCGGAGTCACCTAGTGCAG”, the binding signal was 47900 fluorescence intensity (a.u.).

For the sequence “TGAGAGAGAATTGCATTTTATGACATGCCCATATGATGATCGGAGTCACCTAGTGCAG”, the binding signal is 17600 fluorescence intensity (a.u.).

In the case of “ACACTACCAATAGCTGGTACTTATTCAGCACAATAAGCTACGGAGTCACCTAGTGCAG”, the binding signal was 46400 fluorescence intensity (a.u.).

As to “ATGTGATGCATGATGATTAGATATGCTTGCATGTTAATTTCGGAGTCACCTAGTGCAG”, the binding signal was 3160 fluorescence intensity (a.u.).

In the case of “TTGCTTGCGAGCAAAGGTGGAGTTCATGCCCTCATCATATCGGAGTCACCTAGTGCAG”, the binding signal is 3710 fluorescence intensity (a.u.).

On to “AACCAACCAACCACGTCGATCGCTCGCAGTCGCCGCCGCGCGGAGTCACCTAGTGCAG”, for which the binding signal was 3840 fluorescence intensity (a.u.).

As for “AATCAAACTTTCAATTTTAGCGTGAACTAAACACACCCTTCGGAGTCACCTAGTGCAG”, the binding signal is 3680 fluorescence intensity (a.u.).

Turning to “ACGAAACCGCACAAAAGCCGGTGAATTTTCCCGTAATTTGCGGAGTCACCTAGTGCAG”, the binding signal is 8780 fluorescence intensity (a.u.).

As to “TTCAGGATGAATGGTACGTAACATGATAGGACACTATTCACGGAGTCACCTAGTGCAG”, the binding signal was 48700 fluorescence intensity (a.u.).

As for “GGGAAGAGAGAAGAGACGAAACAGGGAGGAGGGGATTGGGCGGAGTCACCTAGTGCAG”, the binding signal is 3320 fluorescence intensity (a.u.).

For the sequence “AAGAAATCTCTTCATAGATCTCCTGATGAAAGAATTTAACCGGAGTCACCTAGTGCAG”, the binding signal is 3730 fluorescence intensity (a.u.).

With “TTTTAGCCTCCTTTTGGTTAATCTTTGTTTGATCCAAGAACGGAGTCACCTAGTGCAG”, the binding signal was 10200 fluorescence intensity (a.u.).

Take “GGTTGCCATATTTGCTTGTTATGCCGATGTGGACAAGCTTCGGAGTCACCTAGTGCAG”: the binding signal is 5600 fluorescence intensity (a.u.).

As for “AGATCAGCAAGCGAACTGAATTTAATCAAATGTACTAGTACGGAGTCACCTAGTGCAG”, the binding signal was 23000 fluorescence intensity (a.u.).

Regarding “ATGAACTAAACGCACCCTTGTAAGTCTGACACACTGTGGACGGAGTCACCTAGTGCAG”, the binding signal was 3720 fluorescence intensity (a.u.).

Consider “AATAAACCATGGTGTTTGTATTGGTGTGTTGGTGACTACGCGGAGTCACCTAGTGCAG”, for which the binding signal is 3880 fluorescence intensity (a.u.).

On to “TATATATTATACCATTAATGACTGATCCTACCCTCTCATACGGAGTCACCTAGTGCAG”, for which the binding signal was 3290 fluorescence intensity (a.u.).

“TGTTTCTTTTCTTCAGACTAGTCACCTACGGTTTACTATTCGGAGTCACCTAGTGCAG”: the binding signal was 3720 fluorescence intensity (a.u.).

For the sequence “GCCCTCCCTGTCATCCCCGTCACCCATCCTGCCTGCTTTTCGGAGTCACCTAGTGCAG”, the binding signal was 8530 fluorescence intensity (a.u.).

As for “GTCCCCGGCCTCGGCGCGCGGCGAGCACCGTGCCGCCCCACGGAGTCACCTAGTGCAG”, the binding signal was 24000 fluorescence intensity (a.u.).

Take “ACATCCGAGAGACTAGGCCGACAAATCACCACCGACACGTCGGAGTCACCTAGTGCAG”: the binding signal is 5890 fluorescence intensity (a.u.).
